High-throughput results deposited in PubChem BioAssay by National Center for Advancing Translational Sciences (NCATS).
Rango-impB inh = prevents formation of the Rango-importin beta complex | Q14974 | Rango CFP/YFP FRET sensor + importin beta, 45 min | Potency, µM (highest dose often 92.2 µM), without a hit: top-dose inhibition of complex formation | 340,000 tested, 0.031% active | AID 540263; calls by dose curve;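 also: 0% = DMSO wells and 100% = buffer wells lacking importin beta; nearly all actives have a fitted effect of over 15% in size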
Target sequence (Q14974 whole entry, looked up): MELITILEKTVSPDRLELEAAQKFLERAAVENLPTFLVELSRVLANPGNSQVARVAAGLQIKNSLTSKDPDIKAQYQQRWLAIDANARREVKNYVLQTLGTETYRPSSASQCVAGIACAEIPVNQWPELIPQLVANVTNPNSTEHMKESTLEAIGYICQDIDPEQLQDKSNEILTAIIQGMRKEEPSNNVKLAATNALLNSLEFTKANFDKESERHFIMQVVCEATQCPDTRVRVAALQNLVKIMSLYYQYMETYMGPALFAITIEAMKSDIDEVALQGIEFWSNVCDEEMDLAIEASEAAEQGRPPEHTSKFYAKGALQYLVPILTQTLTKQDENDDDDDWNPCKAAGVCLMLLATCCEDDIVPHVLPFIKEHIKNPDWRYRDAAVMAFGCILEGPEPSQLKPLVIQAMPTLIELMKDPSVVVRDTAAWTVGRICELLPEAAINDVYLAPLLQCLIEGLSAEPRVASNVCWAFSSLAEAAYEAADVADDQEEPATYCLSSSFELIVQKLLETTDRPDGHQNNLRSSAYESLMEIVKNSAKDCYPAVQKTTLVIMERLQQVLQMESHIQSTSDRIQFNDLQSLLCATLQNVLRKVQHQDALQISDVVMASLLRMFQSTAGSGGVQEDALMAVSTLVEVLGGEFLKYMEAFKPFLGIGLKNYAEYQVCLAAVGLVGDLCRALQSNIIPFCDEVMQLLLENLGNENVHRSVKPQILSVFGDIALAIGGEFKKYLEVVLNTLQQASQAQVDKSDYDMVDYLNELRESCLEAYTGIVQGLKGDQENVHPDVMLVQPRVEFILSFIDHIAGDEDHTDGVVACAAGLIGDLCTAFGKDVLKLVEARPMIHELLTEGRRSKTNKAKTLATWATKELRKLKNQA
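Inhibition scored from the CFP 486 nm/YFP 530 nm FRET ratio 45 min after adding 0.125 microM importin beta to 50 nM Rango biosensor preincubated 5 min with compound (room temperature, PBS with DTT, Tween-20, BSA). No-importin wells as positive control.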
Nrf2 inh = Nrf2 pathway inhibition | 360,000 tested, 2.1% active | A549 ARE-Fluc reporter, luciferase luminescence, 18-24 h | Potency, µM (titrated, usually from 46 µM), for inactives: top-dose activity change, negative = inhibition, usual class: inhibitors; also: % is scaled to controls: 0 for no effect and ±100 for the full control effect; nearly all actives have a fitted effect of over 60% in size
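Quantitative HTS in A549 cells stably bearing an antioxidant response element-firefly luciferase construct. Inhibition of Nrf2-driven transcription was scored by luminescence after 18-24 h of compound exposure at 37 °C.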
A549 tox = kills or reduces viability of A549 cells in Nrf2 counter-screen. A549 ARE-Fluc cells, CellTiter-Fluor viability, 18-24 h. Potency, µM (highest dose often 46 µM), for inactives: at the highest dose activity change, negative = cytotoxicity, hits mostly inhibitors. 390,000 tested, 0.16% active; also: % is scaled to controls: 0 for no effect and ±100 for the full control effect
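A549 ARE-Fluc cells in 5% FBS OPTI-MEM, 5000 cells/well, rested 2 h then exposed to compounds in concentration-response for 18-24 h at 37 °C. Viability by CellTiter-Fluor fluorescence (Ex 405/Em 525) after 30 min; luciferase luminescence (BugLite, 15 min, RT) read afterwards.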
Rango dissoc inh = inhibition of RanGTP-driven Rango-importin beta dissociation | O95149+P62826 | Biochemical FRET Rango-importin beta, RanGTP-induced dissociation | Potency, µM (doses to about 46.1 µM), inactives show at the highest dose activity change, negative = inhibition | 340,000 tested, 0.071% active; calls by dose curve; also: % of control where 0% means no effect; nearly all actives have a fitted effect of over 45% in size
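Rango/importin beta premix (0.1/0.25 uM final), PBS + 1 mM DTT + 0.02% Tween-20 + 0.1% BSA; cpd 5 min RT; FRET pre-read; + RanGTP-RCC1 (0.6 uM Ran, 2 mM GTP, 0.2 uM RCC1); 45 min RT; FRET post-read, ex 430, em 486/530 nm.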
Nrf2 ARE act = activators of Nrf2 (ARE) signaling; AREc32 ARE-luciferase reporter (MCF7-derived line), luminescence, 24 h; Potency, µM (series often up to 46.1 µM), inactives show at the highest dose activation, most hits filed as activators; 410,000 tested, 0.31% active; also: % of control where 0% means no effect; nearly all actives have a fitted effect of over 65% in size
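Luciferase luminescence (Steady-Glo, 30 min at room temperature) served as the read-out of ARE activation in AREc32 cells treated with compounds for 24 hr at 37 deg C.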
Active calls of the source: *; ? = inconclusive; . = no result shown; [ ] = remark or other dose. In the library only some 2.3% were active in any assay of this set; here they are far more common. Unless noted, calls follow the shape of the dose curve; as a rule, active = well fitted curve in the direction sought with a large enough effect; inconclusive = small, poorly fitted or top-dose-only effect, or another doubt; inactive = no such curve, though single readings can be large; an effect the other way counts as inactive or inconclusive. Potency is read from the fitted curve at half-maximal effect.

SMILES	Rango-impB inh	Nrf2 inh	A549 tox	Rango dissoc inh	Nrf2 ARE act
Cc1nnc(SCC(=O)Nc2sc3c(c2C#N)CCCC3)[nH]c1=O	0%	.	0%	-16%	2%
COc1cc(/C=C/c2ccc3cccc(OC)c3n2)c(OC(C)=O)c([N+](=O)[O-])c1	3%	26µM*	9.2µM*	-15%	7%
Cc1noc(/C=C/c2cccnc2)c1[N+](=O)[O-]	0%	18µM*	?	-3%	14%
COC(=O)C(C)N(C(=O)c1cccc2ccccc12)c1c(C)cccc1C (centres undefined)	-3%	18µM*	-11%	4%	-2%
Cc1ccccc1NS(=O)(=O)c1ccc(C(=O)NCC(C)(C)N2CCOCC2)cc1	-4%	10µM*	-7%	-5%	0%
Cc1ccc(S(=O)(=O)Nc2ccccc2N=Cc2ccc([N+](=O)[O-])cc2[N+](=O)[O-])cc1	2%	0%	-4%	-5%	14µM*
CC(=O)Nc1ccc(Nc2nc(-c3sc(NC(C)=O)nc3C)cs2)cc1	3%	-25%	-9%	-6%	-1%
COc1ccc(Cc2[nH]n3c(=O)cc(C(C)C)nc3c2-c2ccccc2)cc1	2%	12µM*	?	6%	0%
COC(=O)C1=C(C)NC(=O)NC1c1ccc(OC)c(OC)c1 (centres undefined)	.	.	.	.	-1%
O=C(C1CCCN(c2ncnc3c2nc2n3CCCCC2)C1)N1CCN(c2cccc(Cl)c2)CC1 (centres undefined)	1%	4%	2%	-15%	-2%
N#Cc1ccccc1OCC(=O)OCC(=O)c1c[nH]c2ccccc12	-2%	5%	6%	-11%	0%
COc1cccc(/C=C/C(=O)c2ccc[nH]2)c1	-2%	?	-2%	-1%	16µM*
Cn1cnc(C(=O)NCc2ccc(CNC(=O)OC(C)(C)C)cc2)c1C(=O)NCc1ccc(CNC(=O)OC(C)(C)C)cc1	-1%	18µM*	1%	-13%	0%
Cc1ccccc1C(=O)N/N=C/c1ccc([N+](=O)[O-])s1	?	10µM*	-22%	-4%	-4%
CS(=O)(=O)c1ccc(C(=O)Nc2cc(-c3ccccc3)nn2-c2ccccc2)cc1	0%	15µM*	-13%	-3%	3%
CCCC(=O)c1cc2c(cc1NC(=O)c1cccs1)OCCO2	-1%	6%	1%	0%	3%
CCC(=O)Nc1ccc2nc(SCCOc3ccc(C)cc3OC)sc2c1	.	?	-2%	.	4%
CCC(C(=O)Nc1ccc2c(c1)OCCO2)n1c(=O)[nH]c2ccccc2c1=O (centres undefined)	-1%	17%	1%	5%	0%
CCC(=O)OCC(=O)C1(OC(=O)CC)[C@H](C)C[C@H]2[C@H]3[C@H]([C@@H](O)C[C@@]21C)[C@@]1(C)C=CC(=O)C=C1C[C@H]3Cl (some centres undefined)	0%	0.052µM*	-8%	17%	0%
COc1ccc(NC(=O)c2oc3ccccc3c2NC(=O)C23CC4CC(CC(C4)C2)C3)c(OC)c1	.	0%	-5%	.	0%
O=C(CSc1nc2ccccc2s1)N/N=C/c1ccc(C(=O)O)cc1	3%	?	2%	-9%	0%
COc1ccc(N2CCN(C3CCCN(C(=O)CN4CCOC4=O)C3)CC2)cc1 (centres undefined)	0%	4%	-1%	-8%	0%
CCOc1ccc(Cc2c(Cl)nc(SC)nc2N(C)C)cc1	-5%	13µM*	15%	8%	0%
N#CC(C#N)=C1C=CC=CN1/C(=C\c1ccco1)C(=O)c1ccccc1	-1%	-5%	-21%	-14%	-3%
Cc1cccc(CSc2nc3c(c(=O)[nH]2)C(c2cccc(O)c2)CC(=O)N3)c1 (centres undefined)	.	3%	-1%	.	3%
SMILES	Rango-impB inh	Nrf2 inh	A549 tox	Rango dissoc inh	Nrf2 ARE act
CCC(C)NC(=O)c1c(N)n(/N=C/c2cccnc2)c2nc3ccccc3nc12 (centres undefined)	?	?	-23%	3.3µM*[inhibitor]	0%
Cc1csc(N(C)C(=O)CSc2nnc(COc3cccc4ccccc34)o2)n1	-3%	21µM*	0%	-16%	0%
COc1ccc(Br)cc1/C=C/C(=O)c1ccc(NC(C)=O)cc1	6%	5.2µM*	8.2µM*	-15%	?
Cc1oc(-c2ccccc2F)nc1CSCC(=O)NC1CCCC1	-2%	18µM*	0%	1%	0%
COc1ccc(-c2nnc(SC)o2)c(OC)c1	-1%	?	0%	-13%	8%
Cc1ccoc1C(=O)Nc1ccc(CC(=O)O)cc1	-2%	1µM*	-8%	23%	-2%
Cc1ccc(C)c(OCCn2cc(C(=O)O)c3ccccc32)c1	-1%	-12%	-8%	0%	0%
CCOC(=O)N1CCN(C(=O)COc2ccc(S(=O)(=O)NCc3ccccc3)cc2)CC1	-1%	18µM*	-18%	-15%	0%
Cc1nn(-c2ccccc2)c(=O)c2ccccc12	-4%	4%	-1%	-1%	5%
Cc1ccn2c(Nc3ccccc3)c(-c3ccccn3)nc2c1	6%	26µM*	?	-8%	0%
N#C/C(=N\Nc1cccc(Cl)c1)C(=O)c1ccccc1	11%	?	18µM*	2%	4%
CC(C)c1ccc(NC(=O)Cn2cc(S(=O)(=O)Cc3ccccc3Cl)c3ccccc32)cc1	.	?	-13%	.	0%
CC1CCCCN1S(=O)(=O)c1ccc(C(=O)Nc2nnc(-c3ccco3)o2)cc1 (centres undefined)	0%	21µM*	?	2%	0%
Cc1ccc(-n2c(-c3ccccc3)c[n+]3c2CCc2ccccc2-3)c(C)c1	0%	4.1µM*	?	-5%	10%
Cn1nnnc1Sc1ncnc2scc(-c3ccc4c(=O)ccoc4c3)c12	.	16µM*	?	.	.
CCN(Cc1ccccc1)c1ccc(N=Nc2nn(C)c(C)c2[N+](=O)[O-])cc1	0%	-25%	16µM*	23%	4%
COc1ccccc1N/C(N)=N/c1nc(CSc2ccc(C)cc2)cc(=O)[nH]1	-3%	21µM*	-7%	0%	1%
CCCCCc1ccc(OCCCC[n+]2cccc(C)c2)c(CCCCC)c1	5%	?	?	8%	-3%
O=C(N/N=C/C=C/c1ccc2c(c1)OCO2)C(O)c1ccccc1 (centres undefined)	3%	18%	6%	33%	2%
CCN(CC)S(=O)(=O)c1ccc(C(=O)Nc2nnc(CSC)o2)cc1	1%	5%	1%	3%	-1%
Nc1c(-c2ccccc2)c(CSc2nc3ccccc3[nH]2)nn1-c1cccc(Cl)c1	-2%	23µM*	-18%	?	6%
O=c1cc(N2CCCCC2)c(-c2ccccc2)nn1Cc1ccc(Cl)cc1	-4%	?	?	-17%	0%
CC(C)(C)C(=O)N1CCN(c2ccc(NC(=O)c3ccc([N+](=O)[O-])o3)cc2)CC1	-3%	?	-17%	-2%	?
